# Assay outcomes as filed in PubChem BioAssay.
# B2AR arrestin: recruits beta-arrestin to the human beta2-adrenergic receptor | P07550 | beta-arrestin recruitment to beta2AR, cell-based reporter | Potency, µM (top dose mostly 46.1 µM), inactives show at the highest dose activation, actives largely listed as activators | hit rate 0.02% among 330,000 | AID 492947;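 note: potency is the fitted concentration of half-maximal effect; 0% = DMSO controls and full agonism = EC100 isoproterenol or metaproterenol; nearly all actives have a fitted effect of over 65% in size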
# DRD3 antagonist: blocks the human D3 dopamine receptor | AID 652054 | P35462 | D3R cells, DiscoveRx beta-arrestin luminescence, antagonist mode; stronger effect = lower value | max response, negative = inhibition, % | hit rate 2.5% among 360,000; in the data active = max response below about -50%; inconclusive = no clear call, values can overlap the other calls; note: % is set by controls: 0 for no effect and ±100 for the full control effect
# Target sequence (P35462 whole entry, looked up): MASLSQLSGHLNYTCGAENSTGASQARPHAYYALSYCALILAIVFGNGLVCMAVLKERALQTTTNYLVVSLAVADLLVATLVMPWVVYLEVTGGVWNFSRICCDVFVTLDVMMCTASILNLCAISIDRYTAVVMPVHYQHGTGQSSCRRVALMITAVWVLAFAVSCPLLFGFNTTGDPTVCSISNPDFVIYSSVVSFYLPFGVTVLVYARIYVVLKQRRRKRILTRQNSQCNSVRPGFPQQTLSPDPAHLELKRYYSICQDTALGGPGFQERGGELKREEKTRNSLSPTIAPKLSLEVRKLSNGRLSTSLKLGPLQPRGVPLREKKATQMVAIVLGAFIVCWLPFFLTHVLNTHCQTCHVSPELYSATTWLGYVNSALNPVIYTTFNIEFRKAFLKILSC
#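 Cells expressing the human receptor were seeded at 1500 cells/well, incubated overnight at 37 degrees C in 5% CO2, then exposed to library compounds with dopamine controls for 90 minutes at 37 degrees C before luminescent detection.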
# D3 ag: agonists of human D3 dopamine receptor. D3R DiscoveRx beta-arrestin cells, luminescence, 90 min. max activation, %. hit rate 0.58% among 410,000. AID 652048; in the data active = max activation above about 30%; note: 0% is about no effect
#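 Agonist mode: compounds and dopamine controls were applied to plated cells for 90 min at 37 degrees C after an overnight attachment at 1500 cells/well. Luminescent read-out followed 30 - 60 minutes at room temperature with DiscoveRx detection reagent.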
# IDH1 R132H inh: blocks human mutant IDH1 R132H enzyme | O75874 | IDH1-R132H enzyme, NADPH consumption, diaphorase/resazurin fluorescence | Potency, µM (top dose mostly 76.6 µM), for inactives: at the top dose activity change, negative = inhibition, actives largely listed as inhibitors | hit rate 0.093% among 390,000 | AID 602179; note: potency is the fitted concentration of half-maximal effect; % is set by controls: 0 for no effect and ±100 for the full control effect; nearly all actives have a fitted effect of over 65% in size
#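 IDH1-R132H (0.5 ug/mL dispensed) in pH 7.5 Tris buffer was preincubated 30 min with compound, then given a substrate mix of 0.016 mM NADPH and 2 mM alpha-KG for 80 min at room temperature; remaining NADPH was read by diaphorase/resazurin fluorescence.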
# a7 integrin act: integrin-mediated muscular dystrophy alleviation activation; alpha7betagal myoblasts, beta-gal FDG fluorescence, 48 h; AID 624291; hit rate 0.064% among 350,000; Potency, µM (top dose mostly 38.3 µM), for inactives: top-dose activation, hits mostly activators;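 note: potency is the fitted concentration of half-maximal effect; 100% = response of the positive control SU9516; nearly all actives have a fitted effect of over 60% in size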
#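 alpha7betagal+/- myoblasts (passage 13, 250/well) treated 48 h at 37C with compounds at 1:260 dilution of DMSO stock. Lysed, then beta-galactosidase activity read as FDG fluorescence (ex 480/em 540) after 30 min, with pre-read for autofluorescence.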
# * hit, by the source's call; u = inconclusive; x = no result shown; ! = a repeat was not active. Sampled rows, rich in hits. Any-hit rate of the full collection: about 2.9%. Unless noted, calls come from the whole dose curve; as a rule, active = well fitted curve in the direction sought with a large enough effect; inconclusive = small, poorly fitted or top-dose-only effect, or another doubt; inactive = no such curve, though single readings can be large; an effect the other way counts as inactive or inconclusive.
SMILES,B2AR arrestin,DRD3 antagonist,D3 ag,IDH1 R132H inh,a7 integrin act
CCCNc1ncnc2c1cnn2-c1ccc(OC)cc1,-1%,x,x,x,x
CCOC(=O)/C(C(N)=NCCO)=C(/O)c1ccccc1,0%,u,-5,6%,13µM*
COCCCNCCCCOc1ccc(C)cc1[N+](=O)[O-],-1%,-70*,-34,3%,-6%
COc1ccccc1/C=C/CN1CCC(Oc2cc(C(=O)NC3CC3)ccc2OC)CC1,0%,-77*,-7,-1%,-10%
CC1(C)C2CC[C@]1(C)C(=O)N(CCCCN1CCN(c3ccccn3)CC1)C2=O,0%,-14,80*,3%,24%
CCCc1cc(NCCCCO)n2c(nc3ccccc32)c1C#N,3%,9,4,4%,-11%
CN(C)CCCCOc1ccccc1-c1ccccc1,0%,-77*,-53,12%,-59%
COc1ccc([C@H]2CC(=O)C=C(c3ccc(F)cc3OCc3ccccc3)C2)cc1,0%,5,29,-9%,23%
O=C1CC(c2ccco2)CC(O)=C1C=Nc1ccccc1-c1ccccc1 (configuration not stated),0%,-105*,-14,13%,-7%
CC(C)Cc1cc(CN2CCCC(CO)(Cc3cccc(Cl)c3)C2)[nH]n1 (configuration not stated),-1%,-67*,-20,11%,-63%
O=C(NCC1CCCO1)c1c[nH]c2ccc(S(=O)(=O)Nc3cccc(C(F)(F)F)c3)cc2c1=O (configuration not stated),x,x,-5,1%,x
O=C(NCc1ccccc1)c1ccc(N2CCC3(CC2)CC(c2ccc(Cl)cc2)=NO3)c([N+](=O)[O-])c1,1%,-63*,-23,6%,23%
O=C(N/N=C/c1cc(Cl)cc(Cl)c1O)c1ccncc1,0%,18,6,4%,-38%
CCc1c(C)c2ccc(O)c(CN3CCN(c4ccc(F)cc4)CC3)c2oc1=O,x,x,-19,-7%,x
CCOC(=O)N1CC=C2C(C#N)=C(N)C(C#N)(C#N)[C@H](c3cccs3)C2C1 (some centres not stated),0%,3,0,-9%,-28%
CNCCCOc1ccc(C)cc1Br,0%,-53*,-8,3%,-58%
COc1ccc(CNCCC(c2ccccc2)c2ccc3c(c2)OCO3)cc1 (configuration not stated),0%,-74*,-20,13%,-59%
C(=N\c1nc2ccccc2[nH]1)/c1cccs1,-1%,-57*,-2,0%,-9%
Cc1ccc(S(=O)(=O)N/N=C/c2cccc([N+](=O)[O-])c2)cc1,0%,0,4,5%,22%
COc1ccccc1NC(=O)c1c(C)cc(C)nc1SCC(=O)c1ccc(Cl)cc1,x,x,0,0%,x
O=C(NCCc1ccc(Cl)cc1)c1ccc(Cn2c(=O)c3cccn3c3cccnc32)cc1,x,x,-5,1%,x
Cc1c(C(=O)OC2CCCCC2)[nH]c2c1C(=O)CC(c1ccc(C(C)(C)C)cc1)C2 (configuration not stated),x,x,7,-15%,x
CC(C)(C)c1cc(Cl)ccc1OCCOCCN1CCCC1,0%,-30,-29,-4%,-66%
CC(C)C[C@H]1CNC(=S)N1CC1CCN(CCCCc2ccccc2)CC1,x,-91*,-45,-3%,-38%
O=C(OCn1ncc(Br)c(Br)c1=O)c1ccc(F)cc1,0%,-83*,-13,-5%,-53%
SMILES,B2AR arrestin,DRD3 antagonist,D3 ag,IDH1 R132H inh,a7 integrin act
O=C(CCC1CCN(Cc2ccccc2)CC1)c1ccc2c(c1)NCCCC2,x,x,-24,x,x
CC(=O)OCC(=O)[C@H]1CC[C@H]2[C@@H]3CCC4=CC(=O)CC[C@]4(C)[C@H]3CC[C@]12C,-1%,3,5,9%,x
Nc1c(Cl)cc(-c2[nH]c3cc(C(=O)NCCO)ccc3c(=O)c2O)cc1Cl,0%,32,35*,-11%,-9%
COc1ccc(C(C(=O)NCc2ccccc2)N(C(=O)Cn2nnc3ccccc32)c2ccc(OC)cc2)cc1 (configuration not stated),x,x,-5,0%,x
COc1ccc2sc(-c3ccc(SC)cc3)c(C#CCO)c2c1,0%,112,62*,13%,-30%
COc1ccccc1OCCCCN1CCN(c2ccccc2OC)CC1,0%,-81*,3,2%,-22%
O=C(COc1ccccc1[N+](=O)[O-])Nc1ccc(N2CCN(C(=O)c3cccs3)CC2)cc1,1%,73,34*,2%,-57%
COc1ccc(OCc2cccc(C(=O)Nn3cc([N+](=O)[O-])cn3)c2)cc1,0%,-65*,0,4%,-3%
Cn1c(C(=O)NCCN2CCCCCC2)cc2c(=O)n(C)c3ccccc3c21,0%,-2,-10,16%,9%
Cc1ccc(CN2C(=O)C(CC(C)C)Nc3ncnc(N4CCCCC4)c32)cc1 (configuration not stated),x,17,10,x,x
FC(F)(F)c1ccccc1/C=N/N1CCN(Cc2ccccc2)CC1,0%,-66*,-22,6%,1%
COc1ccc2c(c1)CC(C(=O)NCCCN1CCN(c3cccc(Cl)c3)CC1)CO2 (configuration not stated),x,x,7,0%,x
COc1cc2c(cc1OC)CN(C(C)C(=O)N1CCc3ccccc31)CC2 (configuration not stated),0%,u,-16,2%,-21%
Cc1ccc2nc(C)c(C(=O)N/N=C/c3ccc(N4CCOCC4)cc3)cc2c1,-2%,-6,31*,3%,-3%
CCc1c(C)sc(NC(=O)c2cc(-c3cccc(Cl)c3)on2)c1C#N,x,x,-4,12%,x
CCCCN(CC)CCNC(=O)c1cc2c(=O)[nH]c3ccccc3c2s1,0%,-54*,-23,6%,7%
Cc1oc(-c2ccccc2Cl)nc1CS(=O)CC(=O)N1CCN(c2cccc(C(F)(F)F)c2)CC1 (configuration not stated),x,x,-4,20%,x
CCOC(=O)N1CCN(C(=O)Cc2ccc(C)cc2)CC1,0%,-58*,1,-3%,-19%
COc1ccc(-n2ncc(C(C)NS(=O)(=O)c3cc(F)ccc3C)c2C)cc1 (configuration not stated),0%,-58*,-12,6%,4%
Cc1ccc(/C(O)=C/C(=O)C(=O)NNC(=O)C(O)(c2ccccc2)c2ccccc2)cc1,0%,-88*,4,-1%,-7%
COc1cc(N=c2ssnc2Cl)cc(OC)c1,0%,-71*,-8,-18%,-30%
CC(=O)[C@@]1(O)CC[C@H]2[C@@H]3C=C(Cl)C4=CC(=O)CC[C@]4(C)[C@H]3CC[C@@]21C,x,x,-15,x,x
CCNC(=S)NC1CC2CCCC(C1)N2Cc1ccc(C)cc1 (configuration not stated),0%,-118*,-8,12%,u
COc1ccc(CNS(=O)(=O)CCNCc2ccccc2OC)cc1,x,-9,-28,1%,0%
CNc1sc(C(=O)c2ccccc2F)c(N)c1-c1nc2ccccc2s1,13%,-53*,-7,-27%,5%
